Usually viability stands for a read-out of living cells in per cent, often relative to untreated cells. Usually inhibition stands for the change of the read-out against control, counted positive when it falls.

The text below walks through data of PubChem BioAssay.

Calls of active or inactive are those of the source.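 How the source made its calls, unless noted: active means viability loss from added drug above about 55%, and viability with drug at most 40%, in both replicates (limit read from the data, passing the limit was not always enough); inconclusive means both conditions met in only one replicate; inactive means neither replicate meets both conditions.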

Assay [1] can be described thus: HUVEC growth inhibition – cell-based, human, primary screen (AID 575;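 active means viability at or below 30% in both replicate assays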;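 further: 100% = median of untreated cell wells with 0.1% DMSO on each plate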). The following applies: HUVEC proliferation, CellTiter-Glo luminescence, 72 h; at 10 µM; stronger effect = lower value. (In general: Cellular ATP, detected with luciferase, serves as a proxy for viable cell number.)
Assay [2] can be described thus: growth inhibitors of H69AR lung tumor, primary screen, human, duplicate replicates (AID 580;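 active means viability at or under a set limit in both replicates, limit being median viability minus 3 SD, cut at about 48% in these data, passing the limit was not always enough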;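 further: 100% = mean luminescence of untreated wells and 0% = no signal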). Conditions: H69AR lung tumor cells viability, ATP luminescence, 72 h; at 10 µM; stronger effect = lower value.
A short description of assay [3]: reversal of MRP1-mediated doxorubicin resistance, pilot screen, H69AR cells, doxorubicin co-treatment (AID 601). The following applies: CellTiter-Glo, 72 h, at 10 µM; for differential viability (reversal): stronger effect = higher value.
A short description of assay [4]: 384-well plate pilot, post-Golgi transport modulator project, inhibition of yeast transport mutant growth (AID 636; in the data active means inhibition above about 31%). The following applies: absorbance 615 nm, about 18 h, stronger effect = higher value.
The nature of assay [5]: growth suppression of yeast trafficking mutant, preliminary HTS, modulators of trafficking downstream of Golgi apparatus project, 1536-format plate, OD 615 nm (AID 637; in the data active means inhibition above about 30%). Conditions: yeast transport mutant growth, absorbance 615 nm, 18 h; stronger effect = higher value.
The mark [6] stands for this setting: H69AR cells + 2 uM doxorubicin, measured here: viability with 2 uM doxorubicin, stronger effect = lower value.
Where [7] appears, read: H69AR cells, compound alone cytotoxicity.

For `COc1cccc(NC(=O)C2CCN(c3ncccn3)CC2)c1`, the viability in assay [1] was 90% (inactive); in assay [2] it was 94% (inactive); in assay [3] (setting [6]), 96.6%; in assay [3] (setting [7]), 94%. The differential viability (reversal) in assay [3] (H69AR cells + 2 uM doxorubicin) was -2.54% (inactive). Also, the inhibition in assay [4] is -6.4% (inactive); in assay [5], -12.5% (inactive).
Regarding `C=C(C)CSc1nnc2[nH]c(=O)cc(N)n12`, the viability is 65.8% (inactive) in assay [1], 87.9% (inactive) in assay [2], 74.5% in assay [3] (setting [6]) and 87.9% in assay [3] (setting [7]). The differential viability (reversal) in assay [3] (H69AR cells + 2 uM doxorubicin) was 13.4% (inactive). The inhibition in assay [4] is -2.63% (inactive); in assay [5] it was 7.62% (inactive).
As for `CC(=O)Nc1cccc(-c2nnc(-c3ccccc3)o2)c1`, the viability is 88.8% (inactive) in assay [1], 92.6% (inactive) in assay [2], 85.8% in assay [3] (setting [6]) and 92.6% in assay [3] (setting [7]). Also, the differential viability (reversal) in assay [3] (H69AR cells + 2 uM doxorubicin) is 6.77% (inactive). Moreover, the inhibition in assay [4] is -5.58% (inactive); in assay [5] it was -1.9% (inactive).
With `COc1ccc(CN2C(=O)C(O)(CC(=O)c3c(C)n[nH]c3C)c3ccccc32)cc1OC` (stereo unspecified), the viability in assay [1] was 105% (inactive); in assay [2], 95.4% (inactive); in assay [3] (setting [6]) it was 92%; in assay [3] (setting [7]) it was 95.4%. In assay [3] (H69AR cells + 2 uM doxorubicin), the differential viability (reversal) is 3.36% (inactive). In addition, the values for the inhibition in assay [4] and in assay [5] were -0.53% (inactive) and -4.44% (inactive), respectively.
Turning to `CSc1n[nH]c(NCc2ccccc2)n1`, the viability in assay [1] was 96.5% (inactive); in assay [2], 96.8% (inactive); in assay [3] (setting [6]), 96.1%; in assay [3] (setting [7]) it was 96.8%. Further, in assay [3] (H69AR cells + 2 uM doxorubicin), the differential viability (reversal) was 0.755% (inactive). The inhibition in assay [4] is -5.13% (inactive); in assay [5], 1.43% (inactive).
As for `Cc1cc(C)c(OCC(=O)Nc2cccc(O)c2)cc1C`, the viability in assay [1] is 78.2% (inactive); in assay [2] it was 101% (inactive); in assay [3] (setting [6]), 97.7%; in assay [3] (setting [7]) it was 101%. Besides, the differential viability (reversal) in assay [3] (H69AR cells + 2 uM doxorubicin) is 3.2% (inactive). The inhibition in assay [4] was -5.07% (inactive); in assay [5] it was 3.97% (inactive).
Turning to `COc1ccc(C)cc1-n1nnnc1SCC(=O)NC(=O)NCc1ccco1`, the viability in assay [1] is 90.9% (inactive); in assay [2] it was 87.3% (inactive); in assay [3] (setting [6]), 78.1%; in assay [3] (setting [7]), 87.3%. The differential viability (reversal) in assay [3] (H69AR cells + 2 uM doxorubicin) was 9.23% (inactive). The inhibition in assay [4] is -1.69% (inactive); in assay [5], 3.17% (inactive).
With `O=C(O)C1C2CCC(O2)C1C(=O)Nc1cccc(F)c1` (stereo unspecified), the viability in assay [1] was 80.9% (inactive); in assay [2] it was 90.8% (inactive); in assay [3] (setting [6]) it was 80.5%; in assay [3] (setting [7]), 90.8%. For the same compound, the differential viability (reversal) in assay [3] (H69AR cells + 2 uM doxorubicin) is 10.3% (inactive). For the same compound, the results for the inhibition in assay [4] and in assay [5] were -4.74% (inactive) and 3.02% (inactive), respectively.
In the case of `COc1ccc(CCNC(=O)C2CCCN(c3nn4c(=O)cc(C)nc4s3)C2)cc1OC` (stereo unspecified), the viability is 78.6% (inactive) in assay [1], 86.4% (inactive) in assay [2], 91% in assay [3] (setting [6]) and 86.4% in assay [3] (setting [7]). For the same compound, the differential viability (reversal) in assay [3] (H69AR cells + 2 uM doxorubicin) was -4.58% (inactive). The inhibition in assay [4] is -6.8% (inactive); in assay [5], 3.65% (inactive).
On to `CN(c1ccccc1)S(=O)(=O)c1cc(C(=O)N2CCN(c3ccccn3)CC2)ccc1Cl`, for which the viability in assay [1] was 45.3% (inactive); in assay [2], 88.5% (inactive); in assay [3] (setting [6]), 78.4%; in assay [3] (setting [7]), 88.5%. Besides, the differential viability (reversal) in assay [3] (H69AR cells + 2 uM doxorubicin) was 10.1% (inactive). Further, the results for the inhibition in assay [4] and in assay [5] were 0.39% (inactive) and 2.22% (inactive), respectively.
With `Cc1cc(C)cc(Nc2ncc3c(n2)CC(c2ccco2)CC3=O)c1` (stereo unspecified), the viability was 86.1% (inactive) in assay [1], 88.3% (inactive) in assay [2], 87.3% in assay [3] (setting [6]) and 88.3% in assay [3] (setting [7]). For the same compound, in assay [3] (H69AR cells + 2 uM doxorubicin), the differential viability (reversal) was 1% (inactive). The inhibition is -6.67% (inactive) in assay [4] and 3.17% (inactive) in assay [5].
In the case of `Cc1nc2cc(NC(=O)N3CC4(C)CC3CC(C)(C)C4)ccc2n1C` (stereo unspecified), the viability in assay [1] was 100% (inactive); in assay [2] it was 89.7% (inactive); in assay [3] (setting [6]), 82.2%; in assay [3] (setting [7]) it was 89.7%. The differential viability (reversal) in assay [3] (H69AR cells + 2 uM doxorubicin) was 7.53% (inactive). The inhibition in assay [4] was -6.71% (inactive); in assay [5], -8.1% (inactive).
On to `Cc1ccc2nc(CSc3nnc(-c4ccco4)n3-c3ccccc3)cc(=O)n2c1`, for which the viability is 109% (inactive) in assay [1], 87.2% (inactive) in assay [2], 98% in assay [3] (setting [6]) and 87.2% in assay [3] (setting [7]). Besides, the differential viability (reversal) in assay [3] (H69AR cells + 2 uM doxorubicin) is -10.8% (inactive). In addition, the results for the inhibition in assay [4] and in assay [5] were 4.81% (inactive) and 16.4% (inactive), respectively.
As to `O=C(COC(=O)c1ccc(NS(=O)(=O)c2ccc3c(c2)OCCO3)cc1)NCC1CCCO1` (stereo unspecified), the viability in assay [1] was 104% (inactive); in assay [2], 107% (inactive); in assay [3] (setting [6]) it was 95.8%; in assay [3] (setting [7]), 107%. In addition, the differential viability (reversal) in assay [3] (H69AR cells + 2 uM doxorubicin) is 11.2% (inactive). Besides, the inhibition in assay [4] was -1.69% (inactive); in assay [5] it was -7.78% (inactive).
As for `O=C(c1nc2n(n1)C(c1ccc(Cl)cc1)C=C(c1ccccc1)N2)N1CCOCC1` (stereo unspecified), the viability in assay [1] was 96.9% (inactive); in assay [2] it was 91.9% (inactive); in assay [3] (setting [6]), 98.8%; in assay [3] (setting [7]) it was 91.9%. The differential viability (reversal) in assay [3] (H69AR cells + 2 uM doxorubicin) is -6.89% (inactive). Moreover, the inhibition is -1.18% (inactive) in assay [4] and -1.9% (inactive) in assay [5].
For the compound `O=C(O)c1ccc(-n2nnnc2Oc2ccccc2C(=O)N2CCOCC2)cc1`, the viability in assay [1] is 108% (inactive); in assay [2], 102% (inactive); in assay [3] (setting [6]), 85.7%; in assay [3] (setting [7]), 102%. In assay [3] (H69AR cells + 2 uM doxorubicin), the differential viability (reversal) was 16.1% (inactive). Also, the inhibition in assay [4] was -1.97% (inactive); in assay [5], -2.7% (inactive).
Take `COCCNC(=O)c1ccc(Cl)c(Cl)c1`: the viability in assay [1] was 108% (inactive); in assay [2], 102% (inactive); in assay [3] (setting [6]) it was 85%; in assay [3] (setting [7]), 102%. The differential viability (reversal) in assay [3] (H69AR cells + 2 uM doxorubicin) is 17% (inactive). Also, the inhibition in assay [4] was -3.16% (inactive); in assay [5] it was -0.16% (inactive).
With `COc1ccc(C(=O)COC(=O)CCn2nnc(-c3cccs3)n2)cc1`, the viability was 110% (inactive) in assay [1], 102% (inactive) in assay [2], 93.4% in assay [3] (setting [6]) and 102% in assay [3] (setting [7]). The differential viability (reversal) in assay [3] (H69AR cells + 2 uM doxorubicin) is 9.01% (inactive). In addition, the inhibition is -0.27% (inactive) in assay [4] and -6.35% (inactive) in assay [5].
